{"source": "PubChem BioAssay AID504834", "about": "(National Center for Advancing Translational Sciences (NCATS), 2011)", "note": "In all, about 320,000 compounds went through this assay and about 22,000 (6.9%) were called active. Inconclusive results (about 27%) are left out. This is one part of a sample in which actives are shown more often than they occur. Unmarked numbers belong to inactive results. Calls come from the whole dose curve; as a rule, active = well fitted inhibition curve with a large enough effect; inconclusive = small, poorly fitted or top-dose-only effect, or another doubt; inactive = no such curve, though single readings can be large or run the other way. % is set by controls: 0 for no effect and ±100 for the full control effect; potency is the fitted concentration of half-maximal effect."}
{"experiment": "Primary qHTS for delayed death inhibitors of the malarial parasite plastid, 96 hour incubation", "settings": "P. falciparum luciferase reporter growth; series mostly up to 28.7 µM; activity change, negative = inhibition: at the top concentration", "outline": "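Compounds incubated with erythrocytes infected by luciferase-expressing P. falciparum (2% hematocrit, 0.05% parasitemia final) for 96 hours, 37 C in 5% CO2. Growth inhibition scored as decreased luciferase luminescence.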"}
{"smiles": "Cc1cccc2cc(CN(Cc3cccs3)C(=S)NCc3ccco3)c(=O)[nH]c12", "activity change, negative = inhibition": "-21.7%"}
{"smiles": "O=C(N[C@@H](Cc1c[nH]c2ccccc12)C(=O)O)OCC1c2ccccc2-c2ccccc21", "activity change, negative = inhibition": "41%"}
{"smiles": "O=C1CC2(CC(c3ccc(Cl)cc3)=NO2)C(=O)N1c1ccccc1", "note": "(stereo not drawn)", "activity change, negative = inhibition": "-4.38%"}
{"smiles": "Cc1ccccc1-c1n[nH]c(=S)n1C", "activity change, negative = inhibition": "19.3% [at 5.75 µM]"}
{"smiles": "O=C(O)CN1c2cccc3cccc(c23)S1(=O)=O", "activity change, negative = inhibition": "16.1%"}
{"smiles": "COc1ccccc1NC(=O)CSc1nnc(Cc2cccn2C)n1-c1ccc(F)cc1", "activity change, negative = inhibition": "29.7%"}
{"smiles": "O=C(Nc1ccc2c(c1)CCC2)c1cccc(S(=O)(=O)Nc2ccccc2Cl)c1", "activity change, negative = inhibition": "39%"}
{"smiles": "O=C1CCC(=O)N(O)CCCCCNC(=O)CCC(=O)N(O)CCCCCNC(=O)CCC(=O)N(O)CCCCCN1", "Potency": "10.4 µM (active)"}
{"smiles": "Cc1cccc(OCC(=O)NCCCNC(=O)c2ccccn2)c1", "activity change, negative = inhibition": "30.2%"}
{"smiles": "CCOc1cc(C(=S)N2CCOCC2)ccc1OS(=O)(=O)c1ccc(Br)cc1", "activity change, negative = inhibition": "13.8%"}
{"smiles": "O=C(N/N=C/c1cc2c(cc1Br)OCO2)C1COc2ccccc2O1", "note": "(stereo not drawn)", "Potency": "7.38 µM (active)"}
{"smiles": "O=C(CNC(=O)OCc1ccccc1)NC1CCCCNC1=O", "note": "(stereo not drawn)", "activity change, negative = inhibition": "54.3%"}
{"smiles": "CCOC(=O)C1=C(CN2CCc3ccccc32)NC(=O)NC1c1cccc([N+](=O)[O-])c1", "note": "(stereo not drawn)", "Potency": "8.28 µM (active)"}
{"smiles": "COc1ccc(N=C2SC(C(=O)Nc3ccc(F)cc3)CC(=O)N2C)cc1", "note": "(stereo not drawn)", "activity change, negative = inhibition": "3.01%"}
{"smiles": "CC(=O)c1ccc(OCC(O)CN2CCN(S(=O)(=O)c3cccc(Br)c3)CC2)cc1", "note": "(stereo not drawn)", "activity change, negative = inhibition": "-27.6%"}
{"smiles": "CCS(=O)(=O)c1ccc(-c2cccc(NC(=O)c3ccc(Br)o3)c2)nn1", "activity change, negative = inhibition": "1.83%"}
{"smiles": "CCOC(=O)C1=C(C)N=c2s/c(=C\\C(=O)OC)c(=O)n2C1c1ccc(OC)cc1", "note": "(stereo not drawn)", "activity change, negative = inhibition": "-23.7%"}
{"smiles": "COc1ccc(C(=O)N/N=C(\\C)CC(=O)Nc2ccc(Cl)cn2)cc1", "activity change, negative = inhibition": "34.4%"}
{"smiles": "O=C(/C=C/c1ccc(Cl)cc1)NCCCn1ccnc1", "activity change, negative = inhibition": "-24.8%"}
{"smiles": "COC(=O)c1c(-c2ccc(C)cc2)csc1N", "Potency": "13.1 µM (active)"}
{"smiles": "COc1ccc(NC(=O)CCNC(=O)Cn2cnc3sc4c(c3c2=O)CCCC4)cc1OC", "activity change, negative = inhibition": "14.1%"}
{"smiles": "CCC(C)n1[nH]c(=O)c2c(C)cc(C)nc21", "note": "(stereo not drawn)", "activity change, negative = inhibition": "4.88%"}
{"smiles": "O=C(COc1ccccc1)Nc1cc2c3c(c1)CC(=O)N3CCC2", "activity change, negative = inhibition": "31%"}
{"smiles": "CCC(=O)N1CCc2cc(S(=O)(=O)CCC(=O)N3CCN(c4ccccc4F)CC3)ccc21", "activity change, negative = inhibition": "29.7%"}
{"smiles": "COc1cccc(CNC(=O)c2cccnc2Sc2ccc(Cl)cc2)c1", "activity change, negative = inhibition": "-1.02%"}
{"smiles": "CCn1c(SC(C)C(=O)Nc2ccc(N3CCOCC3)cc2)nnc1-c1ccco1", "note": "(stereo not drawn)", "activity change, negative = inhibition": "3.27%"}
{"smiles": "CNC(=O)c1sc(Nc2ccc(OCc3ccccc3)cc2)nc1C", "activity change, negative = inhibition": "1.4%"}
{"smiles": "O=C(O)CCCn1cc(NC(=O)COc2cccc(Cl)c2)cn1", "Potency": "14.7 µM (active)"}
{"smiles": "O=C(N/N=C\\c1cc2c(cc1Cl)OCO2)c1ccc(Br)s1", "activity change, negative = inhibition": "19%"}
{"smiles": "Cc1ccc(CSc2ccc(S(=O)(=O)N3CCCCC3)cn2)cc1", "activity change, negative = inhibition": "17.7%"}
{"smiles": "C=CCNc1scc(-c2ccccc2)[n+]1CC=C", "activity change, negative = inhibition": "4.04%"}
{"smiles": "CC(C(=O)N1CCN(c2ccccc2F)CC1)c1ccc([N+](=O)[O-])cc1", "note": "(stereo not drawn)", "Potency": "9.28 µM (active)"}
{"smiles": "C/C=C/c1ccc(OCCCCN2CCC(C)CC2)c(OC)c1", "Potency": "5.22 µM (active)"}
{"smiles": "COc1ccccc1C(C)NC(=O)Cc1ccsc1", "note": "(stereo not drawn)", "activity change, negative = inhibition": "2.57%"}
{"smiles": "O=C(Nc1ccccc1Cl)Nc1cccc2cccnc12", "activity change, negative = inhibition": "3.34%"}
{"smiles": "COc1ccccc1OCc1nnc(SCC(N)=O)n1-c1ccccc1", "activity change, negative = inhibition": "-2.43%"}
{"smiles": "CC1(c2ccc3ccccc3c2)NC(=O)NC1=O", "note": "(stereo not drawn)", "activity change, negative = inhibition": "15.2%"}
{"smiles": "COc1ccc(CNC(=O)c2cc(=O)c3c(C)cc(C)cc3o2)cc1", "activity change, negative = inhibition": "9.78%"}
{"smiles": "CCN(CC)CCNC(=O)C1c2ccccc2C(=O)N(C)C1c1cn(C)c2ccccc12", "note": "(stereo not drawn)", "Potency": "2.94 µM (active)"}
{"smiles": "CCOc1ccc(N/C=C/C(=O)c2ccccc2)cc1", "activity change, negative = inhibition": "84.5%"}
{"smiles": "COc1ccc(Cc2nnc(SCC(=O)Nc3ccc(C)c(Cl)c3)[nH]c2=O)cc1", "activity change, negative = inhibition": "1.8%"}
{"smiles": "CCc1ccccc1NC(=O)CSc1nnc(CCNC(=O)OC(C)(C)C)o1", "activity change, negative = inhibition": "14.6%"}
{"smiles": "CC(Oc1ccccc1[N+](=O)[O-])C(=O)N/N=C/c1ccoc1", "note": "(stereo not drawn)", "activity change, negative = inhibition": "39.7%"}
{"smiles": "O=C(CCSc1ccccc1)N1CCN(c2ccccc2F)CC1", "activity change, negative = inhibition": "18.7%"}
{"smiles": "COc1ccc(C(C)NC(=S)NC2CCCCC2)cc1OC", "note": "(stereo not drawn)", "Potency": "10.4 µM (active)"}
{"smiles": "CC(=O)Nc1ccc(NC(=O)C2CCCN2S(=O)(=O)c2cccc(C(F)(F)F)c2)cc1", "note": "(stereo not drawn)", "activity change, negative = inhibition": "6.66%"}
{"smiles": "C=CCOc1ccccc1NC(=O)CN1C(=O)CNC1=O", "activity change, negative = inhibition": "15.9%"}
{"smiles": "O=C(CN1C(=O)c2cccc3cccc1c23)Nc1ccccc1", "activity change, negative = inhibition": "6.14%"}
{"smiles": "Oc1ccc2ccccc2c1N=Nc1nccs1", "Potency": "9.28 µM (active)"}
{"smiles": "O=C(NCCSCc1ccccc1)c1ccc(Cl)c(S(=O)(=O)N2CCOCC2)c1", "Potency": "11.7 µM (active)"}
{"smiles": "Cc1[nH]c2ccccc2c1C(=O)CN1CC(C)CC(C)C1", "note": "(stereo not drawn)", "activity change, negative = inhibition": "-0.784%"}
{"smiles": "Cn1nccc1NS(=O)(=O)c1ccc(F)cc1", "activity change, negative = inhibition": "-10.2%"}
{"smiles": "C/C=C/c1ccc(OCC(=O)OCC(=O)Nc2c(C)nn(-c3ccccc3)c2C)c(OC)c1", "activity change, negative = inhibition": "9.93%"}
